Results reported in PubChem BioAssay.
Unmarked numbers belong to inactive results. How the calls were made is not given here.

Molecular target: Pantothenate synthetase (Mycobacterium tuberculosis (strain ATCC 25618 / H37Rv)) (UniProt P9WIL5)
Test: Coupled enzyme confirmation of inhibitors against recombinant Mtb PanC (AID 375);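 further: 0% = full reaction with vehicle and 100% = no enzyme background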
Conditions: coupled enzyme assay; at 10 µM, active compounds read high

Pantothenate synthetase (Mycobacterium tuberculosis (strain ATCC 25618 / H37Rv)), sequence (P9WIL5 whole entry, looked up): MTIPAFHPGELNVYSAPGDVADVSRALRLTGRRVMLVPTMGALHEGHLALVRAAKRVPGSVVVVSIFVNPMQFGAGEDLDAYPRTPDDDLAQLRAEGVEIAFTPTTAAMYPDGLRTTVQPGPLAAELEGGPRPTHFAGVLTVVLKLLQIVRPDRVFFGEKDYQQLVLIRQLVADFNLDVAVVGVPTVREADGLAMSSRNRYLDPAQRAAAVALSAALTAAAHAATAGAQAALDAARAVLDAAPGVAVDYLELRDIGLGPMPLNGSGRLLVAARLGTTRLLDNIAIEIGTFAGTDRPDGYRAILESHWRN

Row | SMILES | inhibition
1 | O=C1CC(c2ccsc2)c2cc3c(cc2N1)OCCO3 (stereo unspecified) | 0%
2 | O=C(CN1C(=O)CC(c2ccccc2)=Nc2ccccc21)NCc1ccco1 | 0%
3 | O=C(NCCO)c1cccc2c1C(=O)c1ccccc1-2 | 11%
4 | CCOC(=O)C1=C(CSc2nc(C)cc(C)c2C#N)OC(N)=C(C#N)C1c1cccs1 (stereo unspecified) | 2%
5 | COc1cc(NS(=O)(=O)c2ccc(N)cc2)ncn1 | 0%
6 | O=C(OCC(=O)N1CCc2ccccc21)C1=COCCO1 | 0%
7 | Cc1nc(SCC(=O)Nc2cc(C)on2)c2c3c(sc2n1)CCCC3 | 4%
8 | CCCc1cc(=O)[nH]c(Nc2ccc(OC)c(Cl)c2)n1 | 3%
9 | COc1ccc(CCn2c(-c3ccco3)nc3ccccc3c2=O)cc1OC | 0%
10 | O=C(C1CCCN(S(=O)(=O)c2cccc3nonc23)C1)N1CCC(Cc2ccccc2)CC1 (stereo unspecified) | 3%
11 | CCn1c(SCC(N)=O)nc2c1c(=O)n(C)c(=O)n2C | 0%
12 | CCOC(=O)c1ccc(NC(=O)CC2SC(=NC)N(C)C2=O)cc1 (stereo unspecified) | 2%
13 | N#CCSc1nc(-c2ccccc2)cs1 | 0%
14 | NC(=O)c1nsnc1-c1ccccc1O | 2%
15 | CCn1cnc2cc(NCc3cccc(OC)c3O)ccc21 | 12%
16 | Cc1ccc(CN2CCN(C(=O)C3CCC3)CC2)cc1 | 3%
17 | CCN1CCN(c2nc(-c3cccnc3)nc3ccccc23)CC1 | 0%
18 | CCOC(=O)CSc1nnc(-c2cccnc2)n1Cc1ccccc1 | 0%
19 | O=C(NCc1ccco1)C1CCN(C(=O)c2cc3sccc3n2Cc2ccc(F)cc2)CC1 | 5%
20 | O=C(O)CCC1(C(=O)O)OCCc2ccccc21 (stereo unspecified) | 8%
21 | COc1cccc(N2C(=O)C(O)=C(C(C)=O)C2c2ccc(OC)c(OC)c2)c1 (stereo unspecified) | 0%
